Assay outcomes (PubChem)
FLuc modulator – inhibits or activates purified firefly luciferase, miR-21 counter-screen | P08659 | purified FLuc, Km substrates, luminescence inhibition | Potency, µM (top dose mostly 57.5 µM), without a hit: at the highest dose activity change, negative = inhibition, most hits filed as inhibitors | 360,000 compounds, 6.9% hits | AID 588342;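 note: plate controls were vehicle for no effect and reference inhibitor for full effect; nearly all actives have a fitted effect of over 55% in size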
Target sequence (P08659 whole entry, looked up): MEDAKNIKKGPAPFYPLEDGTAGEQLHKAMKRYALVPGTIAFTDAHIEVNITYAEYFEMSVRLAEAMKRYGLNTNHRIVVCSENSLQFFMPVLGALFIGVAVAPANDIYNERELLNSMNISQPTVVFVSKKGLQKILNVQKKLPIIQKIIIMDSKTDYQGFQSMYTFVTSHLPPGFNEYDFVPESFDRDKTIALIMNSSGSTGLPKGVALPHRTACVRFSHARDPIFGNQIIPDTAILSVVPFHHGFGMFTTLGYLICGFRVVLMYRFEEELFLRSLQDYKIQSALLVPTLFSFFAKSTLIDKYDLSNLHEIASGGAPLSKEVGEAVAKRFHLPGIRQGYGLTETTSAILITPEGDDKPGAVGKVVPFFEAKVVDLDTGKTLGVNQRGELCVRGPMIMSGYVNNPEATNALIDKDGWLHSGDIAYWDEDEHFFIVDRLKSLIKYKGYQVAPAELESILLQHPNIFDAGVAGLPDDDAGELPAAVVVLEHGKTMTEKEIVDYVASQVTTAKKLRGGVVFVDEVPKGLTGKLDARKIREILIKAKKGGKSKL
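Purified P. pyralis luciferase, 10 nM final, with Km-level 10 uM D-luciferin and 10 uM ATP in 50 mM Tris acetate pH 7.5, 10 mM Mg acetate, 0.01% Tween-20, 0.05% BSA; 6-point qHTS titration about 60 µM downward; luminescence read.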
Rab9 promoter act – Rab9 promoter activation; Huh7 Rab9 promoter-luciferase reporter, luminescence, 24 h; Potency, µM (highest dose often 9.22 µM), for the others: at the highest dose activation, negative = inhibition, actives largely listed as activators; 320,000 compounds, 2.8% hits; AID 485297; note: % of control where 0% means no effect; nearly all actives have a fitted effect of over 60% in size
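Promoter activation is measured as luciferase luminescence in Huh7 cells stably transfected with a Rab9 promoter–luciferase construct, following 24 h compound exposure at 37 °C and 10 min reagent incubation at ambient temperature.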
SMN2 splice enh – enhancers of SMN2 splice variant expression. HEK293 SMN2-luciferase splicing reporter, luminescence, 30-36 h. Potency, µM (doses to about 46.1 µM), without a hit: at the highest dose activity change, positive = activation, most hits filed as activators. 210,000 compounds, 2.8% hits. AID 1458; note: % of control where 0% means no effect; nearly all actives have a fitted effect of over 55% in size
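qHTS luciferase splicing reporter: luminescence rises when SMN2 exon 7 is included in transfected HEK293 cells. Compound exposure lasted 30-36 h at 37C, with 4.5 mM final sodium butyrate as control, followed by a ONE-Glo read.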
NPC1 prom act – NPC1 promoter activation. AID 485313. Huh7 NPC1 promoter luciferase reporter, 24 h. 320,000 compounds, 2.4% hits. Potency, µM (series often up to 9.22 µM), for inactives: top-dose activation, actives largely listed as activators; note: % of control where 0% means no effect; nearly all actives have a fitted effect of over 60% in size
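Cells: Huh7 expressing luciferase under the NPC1 promoter, 1500/well. Seeded 2 h, compound added, incubated 24 h at 37 °C. Luciferase reagent, 10 min ambient, then luminescence.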
p53 reactivator – mutant p53 re-activation in reporter cells; H1299 p53-A138V BP100-luciferase reporter, luminescence, 24 h; Potency, µM (titrated, usually from 92.2 µM), inactives show at the top dose activity change, positive = activation, usual class: activators; 320,000 compounds, 0.063% hits; AID 504706; note: % of control where 0% means no effect; nearly all actives have a fitted effect of over 45% in size
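p53-null H1299 cells stably carrying temperature-sensitive p53-A138V and a BP100-luciferase reporter were pinned with compounds (4-point, 1:5 series) and held 24 hrs at 37 deg C. Luminescence was read 10 min after detection reagent.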
ELG1 genotoxic – inducers of genotoxicity in HEK293T ELG1-luciferase cells. Potency, µM (top dose mostly 46 µM), for inactives: at the highest dose activity change, positive = activation, most hits filed as activators. 330,000 compounds, 1.3% hits. HEK293T ELG1-luciferase reporter, luminescence, 16 h; note: % of control where 0% means no effect; nearly all actives have a fitted effect of over 60% in size
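Cells (2,000/well) expressing the ELG1-luciferase fusion are dosed by pin tool and kept 16 hr at 37 °C, 5% CO2. Signal comes from ONE-Glo luciferase reagent after 30 min at room temperature.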
An asterisk follows results filed as active; u = inconclusive; x = not tested or not shown; [ ] = remark or other dose. A selection: hits, their analogues and other compounds. The true share with any hit is near 7.3%. Calls come from the whole dose curve; as a rule, active = well fitted curve in the direction sought with a large enough effect; inconclusive = small, poorly fitted or top-dose-only effect, or another doubt; inactive = no such curve, though single readings can be large; an effect the other way counts as inactive or inconclusive. Potency is the fitted concentration of half-maximal effect.

SMILES	FLuc modulator	Rab9 promoter act	SMN2 splice enh	NPC1 prom act	p53 reactivator	ELG1 genotoxic
CCc1ccc(NC(=O)C2CCCN2C(=O)NC2CCCCC2)cc1 (stereo unspecified)	0%	5%	x	0%	-1%	-2%
COc1ccc(C(=O)N2CCC[C@@]3(CCN(CC(C)C)C3)C2)cc1	x	x	-1%	x	x	x
O=C(Nc1cccc(O)c1)c1cc(-c2ccc3c(c2)OCO3)on1	0.15µM*	u	x	u	-11%	u
NC(=O)COC(=O)c1ccc(-c2ccccc2)cc1	u	-2%	11%	-2%	24%	4%
O=C1NCCC/C1=N/Nc1cc(F)ccc1F	19µM*	u	x	u	13%	u
Cc1ccc(N2C(=O)CC3(CCCC3)CC2=O)cc1	11µM*	12%	x	2%	3%	10%
N/C(=N\OC(=O)c1ccccc1F)c1cccc([N+](=O)[O-])c1	3.4µM*	2.8µM*	x	2.8µM*	x	u
Cc1ccc(CSc2nc3ccncc3[nH]2)cc1	2.7µM*	u	7.1µM*	u	x	u
Oc1sc(C=Nc2ccc(F)cc2)c2ccccc12	u	2.8µM*	10µM*	3.2µM*	13%	14%
Cc1noc(C)c1C(=O)N1CCC2(CCN(Cc3cc(C(F)(F)F)cc(C(F)(F)F)c3)CC2)CC1	x	x	-26%	x	x	x
O=C(N/N=C\c1cn(-c2ccccc2)nc1-c1ccccc1)c1ccc2c(c1)OCO2	4.8µM*	-1%	19%	5%	3%	0%
Cc1ccccc1OCc1ccc(-c2nc(C#N)c(N3CCC(C(N)=O)CC3)o2)o1	-20%	x	x	x	x	x
COc1ccc(Cn2c(=O)c3oc4ccccc4c3n(Cc3cccc(C(F)(F)F)c3)c2=O)cc1	0%	x	x	x	x	x
CCN(CC)C(=O)c1ccc2c(c1[N+](=O)[O-])C(=O)c1ccccc1C2=O	3%	2.2µM*	13µM*	2.8µM*	u	u
COC(=O)c1c(NC(=O)CCCOc2ccc(C(C)(C)C)cc2)sc2c1C(C(=O)OC)CC2 (stereo unspecified)	u	x	-52%	x	x	x
CC(NC(=O)/C=C/c1ccco1)c1nc2ccccc2n1Cc1c(Cl)cccc1Cl (stereo unspecified)	2%	14%	-3%	7%	8%	-1%
Cc1cc(C)cc(C(=O)Nc2ccc(-c3cn4cccnc4n3)cc2)c1	2%	x	-33%	x	x	x
CC(C)[C@H](N=Cc1ccccc1O)C(=O)O	x	x	-3%[9.22 µM]	x	x	x
CCCCCOc1ccc(C(=O)N(Cc2ccccc2)C2CCS(=O)(=O)C2)cc1 (stereo unspecified)	-1%	x	x	x	x	x
CNC(=O)c1c(NC(=O)C2=COCCO2)sc(C)c1C	-1%	0%	x	1%	2%	-7%
CCOC(=O)c1c(C)nc2c(c1-c1ccc(Cl)cc1)C(=O)CC(C)(C)C2	1%	1%	x	-1%	-7%	-5%
Cc1ccc(-c2cc(C(=O)NCc3cccs3)no2)cc1	-10%	2µM*	22%	u	u	u
Cc1ccc(C)c(-n2[nH]c3c4c(ccc3c2=O)C(=O)c2ccccc2C4=O)c1	15µM*	7%	-21%	1%	3%	-7%
Cc1ccc2oc(C(=O)N(C)Cc3ccc(C)o3)c(C)c2c1	27µM*	12%	x	9%	u	12%
S=c1[nH]nc(-c2ccncc2)n1/N=C/c1cn(-c2ccccc2)nc1-c1ccccc1	2.7µM*	u	x	21%	-3%	17%
N/C(CC/C(N)=N/O)=N\O	x	x	-8%[9.22 µM]	x	x	x
CCOC(=O)c1cnc2c(-c3cccc(Br)c3)cnn2c1C	2.4µM*	3.5µM*	x	3.2µM*	15%	u
